The values below come from publication PMC5540273 (PLoS ONE, 2017).

Molecules are shown by their SMILES.

Test systems include PRKCH; PRKCI; PRKCQ; PRKD1; PRKD2; PRKD3; PRKG1; PRKG2; PRKX.
What all share (conditions): concentration: 1 μM, replicates: in singlicate; n = 1
A further assay relates to T1, PRKR.
T1 construct: gene EIF2AK2
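Also: KINOMEscan kinase panel screen.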

With `Fc1ccc(-c2nc[nH]c2-c2ccncc2)cc1` [SB-217360], the “%Inh” value in the assay on PRKCH, with PRKCI, in the assay on PRKCQ, with PRKD1, with PRKD2 and in the assay on PRKD3 was 0% in each case. The “%Inh” value came to 18% in the assay with PRKG1, 0% with PRKG2, 0% in the assay on PRKR and 0% with PRKX.

With `CNc1cc(-c2ccc3c(N)n[nH]c3c2)nc(N)n1` [GSK2224810], the “%Inh” value in the assay on PRKCH was 0%; in the assay with PRKCI it was 27%; in the assay on PRKCQ, 0%; in the assay on PRKD1, 0%; with PRKD2, 6%; in the assay on PRKD3 it was 6%. Also, the “%Inh” value in the assay on PRKG1 came out at 0%; with PRKG2, 85%; in the assay with PRKR, 18%; in the assay with PRKX it was 57%.

As to `COC(=O)c1cccc(NC(=O)NC2CCN(c3ccnc(Nc4ccc(F)cc4)n3)C2)c1` (centres unmarked) [GSK1379725], the “%Inh” value with PRKCH amounted to 3%; in the assay with PRKCI, 15%; in the assay with PRKCQ, 0%; in the assay on PRKD1, 1%; in the assay with PRKD2, 1%; in the assay on PRKD3 it was 0%. For the same compound, the “%Inh” value in the assay with PRKG1, with PRKG2, in the assay with PRKR and in the assay on PRKX was 0% each time.

In the case of `Cc1ccc(NC(=O)Nc2ccccc2)cc1-c1ccc(C(=O)Nc2ccncc2)cc1` [GSK1398471], the “%Inh” value with PRKCH was 11%; in the assay on PRKCI it was 22%; in the assay on PRKCQ it was 8%; in the assay with PRKD1 it was 20%; with PRKD2, 15%; in the assay with PRKD3, 3%. Besides, the “%Inh” value in the assay with PRKG1 turned out to be 0%; in the assay on PRKG2, 0%; with PRKR, 0%; in the assay with PRKX it was 14%.

As for `CSc1ccc(-c2nc3n(c2-c2ccncc2)CCC3)cc1` [SKF-105561], the “%Inh” value with PRKCH came out at 0%; in the assay with PRKCI it was 37%; with PRKCQ it was 0%; in the assay on PRKD1, 27%; in the assay on PRKD2, 4%; with PRKD3, 0%. For the same compound, the “%Inh” value with PRKG1, in the assay with PRKG2, in the assay on PRKR and in the assay on PRKX was 0% in each case.

With `COc1ccc(Nc2nccc(N3CCC(NC(=O)C(C)c4ccc(Cl)cc4)CC3)n2)cc1` (centres unmarked) [GSK1379812], the “%Inh” value amounted to 6% in the assay with PRKCH; 0% in the assay with PRKCI; 0% in the assay on PRKCQ; 0% with PRKD1; 16% with PRKD2; 0% in the assay on PRKD3. In addition, the “%Inh” value was 2% in the assay with PRKG1, 17% in the assay on PRKG2, 0% with PRKR and 8% with PRKX.

For the compound `CNC(=O)c1ccc(C)c(-n2c(C)cc(OCc3ccc(F)cc3F)c(Br)c2=O)c1`, the “%Inh” value worked out at 0% in the assay on PRKCH; 99.7% in the assay on PRKCI; 7% with PRKCQ; 0% in the assay on PRKD1; 1% in the assay with PRKD2; 0% with PRKD3. Besides, the “%Inh” value in the assay on PRKG1 is reported as 78%; with PRKG2 it was 95.6%; with PRKR it was 0%; in the assay with PRKX, 0%.

In the case of `CS(=O)(=O)Cc1ccc(Nc2nccc(-c3c(-c4cccc(NC(=O)C5CCCCC5)c4)nn4ncccc34)n2)cc1` [GSK350559], the “%Inh” value with PRKCH came to 3%; in the assay with PRKCI, 23%; in the assay on PRKCQ, 25%; with PRKD1, 0%; with PRKD2, 0%; in the assay with PRKD3, 18%. Further, the “%Inh” value in the assay with PRKG1 was 0%; in the assay on PRKG2, 3%; in the assay on PRKR it was 0%; with PRKX, 5%.

In the case of `Cc1ccccc1-c1cc(-c2c[nH]nc2-c2ccccn2)ccn1` [GW680061], the “%Inh” value in the assay on PRKCH was 2%; in the assay with PRKCI it was 8%; in the assay on PRKCQ, 2%; in the assay with PRKD1, 0%; with PRKD2, 0%; in the assay with PRKD3, 100%. Moreover, the “%Inh” value in the assay with PRKG1 is 0%; with PRKG2 it was 0%; in the assay on PRKR it was 0%; in the assay on PRKX it was 5%.

Take `CC(=O)c1c(C)c2cnc(Nc3ccn(C)n3)nc2n(C2CCCC2)c1=O`: the “%Inh” value with PRKCH, with PRKCI, in the assay on PRKCQ, in the assay on PRKD1, in the assay with PRKD2 and in the assay on PRKD3 was 0% each time. Moreover, the “%Inh” value in the assay on PRKG1, in the assay on PRKG2, in the assay with PRKR and in the assay with PRKX was 0% in each case.

Consider `CS(=O)(=O)CCNCc1nc(-c2ccc3ncnc(Nc4ccc(OCc5ccccc5)c(Cl)c4)c3c2)cs1.Cl` [GW582764], for which the “%Inh” value was found to be 2% in the assay on PRKCH; 39% in the assay on PRKCI; 3% in the assay on PRKCQ; 2% in the assay with PRKD1; 0% with PRKD2; 100% in the assay with PRKD3. Besides, the “%Inh” value with PRKG1 is recorded as 0%; with PRKG2, 1%; with PRKR it was 0%; in the assay on PRKX it was 0%.

`Cc1ccc(-c2nc(Nc3ccncc3)c3ccccc3n2)s1` [GSK189015]: the “%Inh” value in the assay with PRKCH was 29%; in the assay with PRKCI it was 20%; in the assay with PRKCQ, 29%; with PRKD1, 18%; in the assay with PRKD2 it was 14%; in the assay on PRKD3, 22%. Also, the “%Inh” value came to 12% with PRKG1, 0% in the assay with PRKG2, 0% with PRKR and 19% with PRKX.

In the case of `CS(=O)(=O)CCNCc1nc(-c2ccc3ncnc(Nc4ccc5c(cnn5Cc5ccccc5)c4)c3c2)cs1.Cl.Cl` [GW569716], the “%Inh” value came to 11% in the assay on PRKCH; 23% in the assay with PRKCI; 0% in the assay with PRKCQ; 4% with PRKD1; 0% in the assay on PRKD2; 0% in the assay with PRKD3. Moreover, the “%Inh” value in the assay on PRKG1, in the assay on PRKG2, in the assay with PRKR and with PRKX was 0% in each case.

Consider `Cc1ccc(NC(=O)c2ccc(Cl)cc2)cc1-c1ccc(C(=O)Nc2ccncc2)cc1` [GSK1398467], for which the “%Inh” value was determined as 5% in the assay with PRKCH; 5% in the assay with PRKCI; 0% in the assay with PRKCQ; 0% with PRKD1; 0% in the assay with PRKD2; 9% with PRKD3. Besides, the “%Inh” value turned out to be 0% in the assay on PRKG1, 0% in the assay with PRKG2, 4% in the assay with PRKR and 23% with PRKX.

Take `Cn1cncc1-c1cc2c(Nc3ccc(OCc4ccccc4)cc3)ncnc2cn1` [GW281179]: the “%Inh” value in the assay on PRKCH was 13%; in the assay with PRKCI, 12%; in the assay with PRKCQ, 0%; in the assay on PRKD1 it was 0%; in the assay with PRKD2 it was 2%; in the assay with PRKD3, 1%. The “%Inh” value with PRKG1 is given as 8%; in the assay on PRKG2 it was 100%; with PRKR it was 0%; in the assay on PRKX, 15%.

Consider `COc1nccc(-c2c(-c3ccc(F)cc3)ncn2CCCN2CCOCC2)n1` [SB-282852], for which the “%Inh” value in the assay on PRKCH worked out at 0%; with PRKCI it was 23%; in the assay with PRKCQ, 0%; in the assay on PRKD1, 21%; in the assay on PRKD2, 6%; in the assay on PRKD3, 0%. Further, the “%Inh” value in the assay on PRKG1 amounted to 10%; in the assay on PRKG2 it was 24%; in the assay on PRKR, 10%; with PRKX, 0%.

With `FC(F)(F)c1ccccc1-c1cc(-c2c[nH]nc2-c2ccccn2)ccn1` [GW679396], the “%Inh” value with PRKCH turned out to be 11%; in the assay on PRKCI, 32%; in the assay with PRKCQ it was 0%; in the assay with PRKD1, 12%; in the assay on PRKD2 it was 5%; in the assay with PRKD3, 100%. Further, the “%Inh” value with PRKG1 is given as 18%; in the assay with PRKG2 it was 0%; in the assay with PRKR, 0%; in the assay with PRKX, 0%.
